# Screening results from PubChem.
# An excerpt weighted towards active compounds, which were near 3.5% of everything screened.
# GPR151 activ – human GPR151 activation; 650,000 tested, 1% active; activation, % at 11.2 µM; PathHunter beta-arrestin GPR151 cells, luminescence; AID 1508602; Q8TDV0; in the data active means activation above about 4.9%;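 further: 0% = median of compound wells and 100% = cells with positive control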
# MITF inh – human MITF inhibition, primary screen; 650,000 tested, 0.91% active; inhibition, % at 2.6 µM; AlphaScreen MITF homodimerization, bead proximity signal; O75030; in the data active means inhibition above about 50%;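 further: 0% = vehicle wells with protein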
# TEAD-YAP block – TEAD-YAP interaction inhibition. HEK-TIYL cells, TEAD-Gal4/YAP UAS-luciferase luminescence. inhibition, % at 9.12 µM. 640,000 tested, 1.4% active; in the data active means inhibition above about 32%;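 further: 0% = median of test compound wells and 100% = reference inhibitor wells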
# FBW7 activator – human FBW7 E3 ligase activation, primary screen | Q969H0 | AlphaScreen FBW7–phospho-cyclin E peptide binding, activator screen | normalized activity (activation), % at 26.1 µM | 650,000 tested, 0.13% active; in the data active means normalized activity above about 1.9%;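 further: purified mutant Fbw7 with reduced substrate affinity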
# Target sequence (Q969H0 whole entry, looked up): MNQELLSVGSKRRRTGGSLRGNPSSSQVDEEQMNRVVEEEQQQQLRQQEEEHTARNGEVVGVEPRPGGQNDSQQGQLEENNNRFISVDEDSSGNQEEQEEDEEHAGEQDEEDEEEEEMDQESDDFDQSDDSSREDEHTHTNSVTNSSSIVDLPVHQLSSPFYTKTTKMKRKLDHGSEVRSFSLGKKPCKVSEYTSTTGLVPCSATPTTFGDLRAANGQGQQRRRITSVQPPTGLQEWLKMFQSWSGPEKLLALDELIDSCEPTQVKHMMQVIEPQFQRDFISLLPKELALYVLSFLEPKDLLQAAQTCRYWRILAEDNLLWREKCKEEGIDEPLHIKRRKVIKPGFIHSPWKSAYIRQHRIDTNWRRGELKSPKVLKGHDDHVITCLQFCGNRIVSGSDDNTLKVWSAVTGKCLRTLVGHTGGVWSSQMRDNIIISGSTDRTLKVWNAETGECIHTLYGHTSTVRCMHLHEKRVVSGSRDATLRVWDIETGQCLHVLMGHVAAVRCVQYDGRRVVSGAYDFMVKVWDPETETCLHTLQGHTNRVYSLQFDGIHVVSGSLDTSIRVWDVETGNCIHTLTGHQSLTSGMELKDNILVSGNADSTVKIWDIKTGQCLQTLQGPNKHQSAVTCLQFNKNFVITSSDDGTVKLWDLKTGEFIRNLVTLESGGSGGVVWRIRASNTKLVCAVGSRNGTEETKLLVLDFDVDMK
# Numbers without * were called inactive.
SMILES,GPR151 activ,MITF inh,TEAD-YAP block,FBW7 activator
CC(C)(Oc1ccc(Cl)cc1)C(=O)Nc1ncc([N+](=O)[O-])s1,1.0,10.2,35.8*,0.5
CCN(CC)S(=O)(=O)c1ccc(Cl)c(C(=O)Nc2sc3c(c2C#N)CCC3)c1,0.3,1.5,34.4*,0.7
Cc1ccc(C(=O)Nc2ccccn2)cc1C,-9.7,18.2,43.8*,0.3
Cc1ccc(S(=O)(=O)N2CCC2)cc1,0.2,-3.8,-3.8,0.1
O=C(Nc1ccc(N2CCOCC2)cc1)c1cccc(-c2csc3ccccc23)n1,-0.4,11.6,-6.3,0.2
COc1ccc(CCNC(=O)COC(=O)C(CC(C)C)NC(N)=O)cc1 (stereo unspecified),2.0,7.5,3.4,0.1
COc1ccc(/C=C2\Oc3cc(OC(C)=O)ccc3C2=O)cc1,-1.8,-16.1,50.5*,0.1
O=C(Cn1cnc([N+](=O)[O-])c1[N+](=O)[O-])Nc1cc(Oc2ccccc2)cc([N+](=O)[O-])c1,0.3,15.8,42.4*,0.0
COc1ccc(OC)c(NC(=O)CNC(=O)c2nn(-c3ccc(OC)c(OC)c3)c(=O)c3ccccc23)c1,0.1,-9.9,39.4*,-0.1
CC(C(=O)c1ccc(-c2ccccc2)cc1)[n+]1ccccc1 (stereo unspecified),0.3,-9.8,17.9,-0.2
O=C(Nc1ccc2nc(NC(=O)C3CCCCC3)sc2c1)C1CCCCC1,1.8,4.9,40.4*,0.1
Cc1c(C(=O)N2CCC3(CC2)OCCO3)sc2nc3n(c(=O)c12)CCCC3,1.0,-2.5,-0.9,-0.1
CCN(CC)c1ccc(/C=N/NC(=O)c2cccnc2)c(O)c1,-0.9,28.2,70.4*,-0.1
O=C(c1ccccc1)N1CCN(CC(O)Cn2c3ccccc3c3ccccc32)CC1 (stereo unspecified),0.2,8.1,-8.7,0.0
COc1ccc(C2C(C#N)=C(N)Oc3c2sc2ccccc32)c(OC)c1 (stereo unspecified),-0.8,-2.6,64.3*,-0.1
CCOC(=O)c1[nH]c(C)c(C(=O)N2CCc3ccccc3C2)c1C,1.0,-1.7,13.7,-0.1
CC(C)COc1ccc(C(=O)Nc2sc3c(c2C(=O)O)CC(C)(C)OC3)cc1,0.7,4.8,20.4,0.1
Clc1ccc(OCc2cn3ccccc3n2)cc1,-3.1,-0.7,-28.2,0.0
CCOC(=O)C1=CN(Cc2ccc(Cl)cc2)C=C(C(=O)OCC)C1c1ccccc1OC(C)C,-0.9,7.7,-2.5,-0.1
NN1C(=O)/C(=C/c2ccc(O)c(Br)c2)SC1=S,-8.4,20.3,32.7*,-0.5
O=C(O)Cc1sc(NCc2ccco2)nc1-c1cccs1,1.4,18.0,0.3,0.4
O=C1CCCN1CCn1cnc2c(NCc3nc4ccccc4[nH]3)nc(Nc3ccc(-n4ccnc4)cc3)nc21,0.7,3.6,39.4*,-0.1
CC1CCN(Cc2ccc(-c3nnn(CC(=O)Nc4ccccc4F)n3)cc2)CC1,-0.7,10.5,11.7,-0.1
CCCOc1ccccc1C1C(C(=O)OC)=C(C)Nc2nnnn21 (stereo unspecified),0.2,2.0,13.6,0.0
C=CCN(c1ccccc1)S(=O)(=O)c1ccc(F)c(C(=O)NCCc2ccccc2)c1,-0.3,2.4,35.2*,-0.1
SMILES,GPR151 activ,MITF inh,TEAD-YAP block,FBW7 activator
CCOc1ccc(N=C(NN)c2ccc3ccccc3n2)cc1,1.8,1.9,94.2*,0.0
CS(=O)(=O)C1=NSC2=NC(=O)/C(=C\c3ccc(Br)o3)C(=N)N21,-0.5,74.3*,11.9,-1.9
c1ccc(C2=NNC(=NC3CC3)SC2)cc1,-10.3,-6.8,80.0*,-0.2
COc1cc(-c2nc3cnccn3c2NC2CCCCC2)cc(OC)c1OC,-0.1,14.2,37.8*,0.3
COCCCNC(=O)c1ccc2c(c1)N=C(C)c1c(C)ccc(C)c1S2,-0.1,8.2,55.9*,0.2
COc1cc(Cl)cc(/C=N\NC(=O)C2COc3cc4ccccc4cc3O2)c1O (stereo unspecified),-0.9,-10.3,52.7*,-0.3
CS(=O)(=O)c1ccccc1CN1CCC(N(Cc2ccco2)C(=O)c2ccco2)CC1,4.9,13.3,-5.0,0.2
O=C1NC(=O)N(c2ccccc2F)C(=O)/C1=C/c1ccc(I)o1,-0.2,51.7*,4.7,-0.1
N/C(=N\OC(=O)/C=C/c1ccccc1)c1cccnc1,-0.6,13.2,-51.6,0.0
CNC(=O)c1c(NC(=O)c2cccc(C)c2)sc2c1CCC2,0.2,17.4,-31.7,1.0
O=C(Nc1ccccc1Cl)c1cc(S(=O)(=O)NCc2ccc(F)cc2)ccc1F,-1.5,15.3,-2.3,0.2
CCN1CCC(C2(CCCc3ccccc3)NC(=O)NC2=O)CC1 (stereo unspecified),0.0,-0.7,-6.7,-0.1
CC(C)(C)CC(C)(C)c1ccc(OCCOCC[N+](C)(C)Cc2ccccc2)cc1,2.0,5.9,54.0*,-0.2
CC1CCc2oc3c(cc(NS(=O)(=O)c4ccc(Cl)cc4)c4ccccc43)c2C1 (stereo unspecified),1.0,-3.1,0.5,-0.1
CC(=C\c1ccco1)/C=C1/SC(=S)N(CC(=O)O)C1=O,0.1,53.9*,-4.8,-1.0
O=C(N/N=C/c1ccc(O)cc1O)c1ccccc1O,-0.5,4.1,52.1*,-1.1
